Screening data: PubChem, National Center for Advancing Translational Sciences (NCATS)
Giardia FBPA inh-1 = qHTS Assay for Inhibitors of Fructose-1,6-bisphosphate Aldolase from Giardia Lamblia | A8B2U2 | purified Giardia FBPA | Potency, µM (titrated, usually from 59.6 µM), for inactives: at the highest dose activity, negative = inhibition, hits mostly inhibitors | 0.71% of 290,000 active | AID 2451, 2010; further: nearly all actives have a fitted effect of over 55% in size
Target sequence (A8B2U2 whole entry, looked up): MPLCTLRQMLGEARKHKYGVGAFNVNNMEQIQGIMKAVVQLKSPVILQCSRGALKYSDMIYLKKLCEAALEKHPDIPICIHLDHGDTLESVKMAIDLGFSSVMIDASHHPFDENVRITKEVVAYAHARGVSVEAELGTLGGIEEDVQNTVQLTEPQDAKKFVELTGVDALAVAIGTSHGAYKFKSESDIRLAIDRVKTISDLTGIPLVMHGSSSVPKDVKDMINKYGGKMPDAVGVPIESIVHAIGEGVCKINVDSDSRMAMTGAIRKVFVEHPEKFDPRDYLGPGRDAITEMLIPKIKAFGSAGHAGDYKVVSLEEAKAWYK
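Giardia FBPA (40 nM reagent) was preincubated 10 min at RT with compound (up to 57.5 uM final), then substrate plus GAPDH/TPI/NAD/arsenate coupling system with diaphorase/resazurin was added; resorufin fluorescence (525/598 nm) was read after 20 min.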
Vaccinia Venus = qHTS for Stage-Specific Inhibitors of Vaccinia Orthopoxvirus: Venus Reporter Primary qHTS | 0.46% of 330,000 active | Potency, µM (top dose mostly 36.5 µM), for inactives: at the top dose activity change, negative = inhibition, actives largely listed as inhibitors | Vaccinia virus Venus reporter expression, fluorescence; calls by dose curve; tested in A549 cells; further: nearly all actives have a fitted effect of over 30% in size
Vaccinia mCherry = qHTS for Stage-Specific Inhibitors of Vaccinia Orthopoxvirus: mCherry Reporter Primary qHTS | Vaccinia virus mCherry reporter infection, fluorescence | Potency, µM (titrated, usually from 36.5 µM), for inactives: at the highest dose activity change, negative = inhibition, actives largely listed as inhibitors | 0.63% of 310,000 active; calls by dose curve; tested in A549 cells; further: nearly all actives have a fitted effect of over 35% in size
FMDV antiviral = High Throughput Screening for Foot and Mouth Disease Virus Antivirals; Potency, µM (top dose mostly 57.9 µM), without a hit: at the top dose activity change, negative = inhibition, hits mostly inhibitors; FMDV antiviral cell-based qHTS; 1.2% of 410,000 active; calls by dose curve; tested in HEK293T cells; further: read-out not given here; nearly all actives have a fitted effect of over 45% in size
Giardia growth = qHTS Assay for Inhibitors of Fructose-1,6-bisphosphate Aldolase from Giardia Lamblia: Giardia lamblia growth inhibition. Giardia lamblia trophozoite growth inhibition. AID 2785, 2010. Potency, µM (top dose mostly 57.5 µM), inactives show at the top dose activity change, negative = inhibition, actives largely listed as inhibitors. 5% of 1,500 active. shares compounds with Giardia FBPA inh-1;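 further: trophozoites exposed to compound for 48 h at 37 °C; nearly all actives have a fitted effect of over 70% in size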
Mammal cell tox = qHTS Assay for Inhibitors of Fructose-1,6-bisphosphate Aldolase from Giardia Lamblia: Mammalian cellular toxicity; shares compounds with Giardia FBPA inh-1; mammalian cell viability counter-screen, qHTS; Potency, µM (titrated, usually from 57.5 µM), for the others: at the top dose viability change, negative = toxicity, actives largely listed as inhibitors; 4% of 1,500 active; AID 2786, 2010;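 further: Chinese hamster ovary cells used as mammalian cytotoxicity surrogate; viability measured as cellular ATP by luminescence; compound exposure lasted 48 h before reading; nearly all actives have a fitted effect of over 60% in size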
Giardia FBPA inh-2 = qHTS Assay for Inhibitors of Fructose-1,6-bisphosphate Aldolase from Giardia Lamblia: Primary screen confirmation | shares compounds with Giardia FBPA inh-1 | purified Giardia aldolase enzyme activity, qHTS | Potency, µM (titrated, usually from 57.5 µM), for the others: at the highest dose activity change, negative = inhibition, usual class: inhibitors | 5% of 1,500 active | AID 2787, 2010; further: nearly all actives have a fitted effect of over 45% in size
Rabbit FBPA inh = qHTS Assay for Inhibitors of Fructose-1,6-bisphosphate Aldolase from Giardia Lamblia: Rabbit FBPA Selectivity | Potency, µM (top dose mostly 57.5 µM), without a hit: at the top dose activity, negative = inhibition, actives largely listed as inhibitors | AID 2794, 2010 | 4% of 1,500 active | Rabbit muscle FBPA enzyme inhibition, selectivity counter-screen | shares compounds with Giardia FBPA inh-1; further: nearly all actives have a fitted effect of over 60% in size
GAPDH coupling = qHTS Assay for Inhibitors of Fructose-1,6-bisphosphate Aldolase from Giardia Lamblia: Coupling assay counterscreen confirmation; shares compounds with Giardia FBPA inh-1; GAPDH coupling enzyme counterscreen, biochemical, qHTS; Potency, µM (highest dose often 57.5 µM), without a hit: top-dose activity change, negative = inhibition, usual class: inhibitors; 6% of 1,500 active; AID 2795, 2010; further: nearly all actives have a fitted effect of over 55% in size
An asterisk follows results filed as active; i = inactive; ? = inconclusive; . = not tested or not shown; ! = not active in a repeat; [ ] = dose if it differs, or a comment. Shown are actives, neighbours in structure and some others; about 2.2% of the full set was active somewhere. Unless noted, the call rests on the fitted dose curve; in most records, active means well fitted curve in the direction sought with a large enough effect; inconclusive means small, poorly fitted or top-dose-only effect, or another doubt; inactive means no such curve, though single readings can be large; an effect the other way counts as inactive or inconclusive. On the % scale 0 is the no-effect control and ±100 the full control effect; potency means the concentration at half of the fitted maximal effect.

SMILES	Giardia FBPA inh-1	Vaccinia Venus	Vaccinia mCherry	FMDV antiviral	Giardia growth	Mammal cell tox	Giardia FBPA inh-2	Rabbit FBPA inh	GAPDH coupling
S=c1[nH]c2ncccc2o1	?	-6%	i	-13%	.	.	.	.	.
COC(=O)c1c(-c2ccc(OC)c(OC)c2)csc1N	18µM*	3%	-2%	-19%	-30%	-13%	?	-13%	-12%
CCCOC(=O)NCCCN(C)C	0%	.	.	.	.	.	.	.	.
Cc1ccc(S(=O)(=O)Nc2cc(C)cn(Cc3ccc(F)cc3)c2=O)cc1	16µM*	-15%	?	10%	14%[10.4 µM]	-9%	?	?	25µM*
COc1ccc(/C=C/C(=O)c2ccc(C)s2)cc1	-3%	.	.	.	.	.	.	.	.
CCc1[nH]nc2c1C(c1cccnc1)C(C#N)=C(N)O2 (stereo not drawn)	-7%	.	.	35%	.	.	.	.	.
S=C(Nc1ccccc1)Nn1cnnc1	13µM*	-14%	i	-4%	?	-13%	4%	5%	8%
COc1ccc(/C=C/c2ccc3ccccc3n2)c(OC)c1	.	-14%	-19%	.	.	.	.	.	.
O=C(Nc1ncn[nH]1)c1ccccc1O	20µM*	.	.	-1%	?	-3%	-12%	-3%	8%
O=C(NNc1cccc(Cl)n1)C(F)(F)F	20µM*	-1%	-7%	1%	?	9%	-13%	-2%	1%
Cc1ccccc1/C=N/n1c(-c2ccccn2)n[nH]c1=S	4µM*	-2%	-1%	-13%	4%[38.3 µM]	-8%	-15%	-17%	-17%
COc1ccc(/C=N/Nc2nc(-c3cccnc3)nc3ccccc23)cc1OC	?	4%	-13%	-12%	.	.	.	.	.
COc1ccccc1C(C)NCC(=O)c1c(C)[nH]c2ccccc12 (stereo not drawn)	.	-10%	-13%	.	.	.	.	.	.
Cc1ccc(-c2[nH]ncc2CNCc2ccccc2)cc1	.	-22%	-26%	.	.	.	.	.	.
CC(C)(O)/C=C/C(=O)[C@](C)(O)C1[C@H](O)C[C@@]2(C)C3CC=C4C(C=C(O[C@@H]5O[C@H](CO)[C@@H](O)[C@H](O)[C@H]5O)C(=O)C4(C)C)[C@]3(C)C(=O)C[C@]12C (stereo partly drawn)	.	-22%	i	-12%	.	.	.	.	.
Cc1ccc(C(=O)NNC(=S)NC(=O)c2ccc(Cl)cc2Cl)cc1	?	-14%	-30%	.	-33%[38.3 µM]	?	10%	4%	11%
CCn1c(SCC(=O)Nc2nccs2)nnc1-c1ccccc1	-4%	-9%	-18%	15%	.	.	.	.	.
Cc1ccc(-c2n[nH]c(=S)n2/N=C/c2c(C)[nH]n(-c3ccccc3)c2=O)cc1	10µM*	-13%	-1%	?	-22%[38.3 µM]	-28%	?	3%	-5%
Cc1cc(Cl)c(OCCOCCN2CCN(C)CC2)c(Br)c1	22µM*	-11%	i	-13%	7%[10.4 µM]	13%	4%	3%	11%
COc1cccc(CN2CCN(Cc3cc(OC)c(OC)c(OC)c3)CC2)c1OC	13µM*	-13%	-13%	-15%	?	-14%	-8%	3%	-11%
Nc1ccc2nc(CCCCc3nc4ccccc4[nH]3)[nH]c2c1	13µM*	.	.	10%	41%	-8%	-23%	-9%	-6%
CC(=O)Nc1cccc(NC(=O)CSc2ccc(-c3ccccn3)nn2)c1	?	?	?	7%	.	.	.	.	.
O=C(CSc1ncnc2nc[nH]c12)c1ccccc1	-3%	-10%	i	35%	.	.	.	.	.
Cc1cc(C)c(-n2[nH]nnc2=S)c(C)c1	14µM*	.	.	-2%	8%[10.4 µM]	14%	5%	6%	10%
